Assay outcomes as filed in PubChem BioAssay.
KB-3-1 cytotox: kills parental KB-3-1 adenocarcinoma cells; KB-3-1 viability, CellTiter-Glo ATP luminescence, 72 h; Potency, µM (series often up to 46.1 µM), hits mostly cytotoxic; hit rate 1.4% among 400,000; AID 1347075; further: nearly all actives have a fitted effect of over 60% in size
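72 h, 37 °C compound treatment of KB-3-1 parental cells; CellTiter-Glo added, 10 min, luminescence read. Data corrected against DMSO-only plates and normalized before curve fitting.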
MCF10A rereplic: inducers of DNA re-replication in MCF 10A breast cells; MCF 10A DNA re-replication, Hoechst nuclear intensity, 48 h; Potency, µM (series often up to 46.1 µM), actives largely listed as activators; hit rate 2.9% among 350,000; further: nearly all actives have a fitted effect of over 50% in size
PINK1 expr mod: PINK1 expression modulation. PINK1 immunofluorescence, high-content cytometry, 24 h. Potency, µM (titrated, usually from 76.6 µM), usual class: activators. hit rate 0.2% among 410,000. AID 624263; active means well fitted activation curve with a large enough effect; inconclusive means small, poorly fitted or top-dose-only effect; cell line not stated here; further: nearly all actives have a fitted effect of over 65% in size
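Measures PINK1 amount and localization on or inside mitochondria by immunofluorescence. Stable cells get compounds at 5 concentrations for 24 hours before fixation and staining; CCCP controls included.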
KB-V1 cytotox: KB-V1 MDR subline cytotoxicity; KB-V1 MDR cells viability, CellTiter-Glo, 72 h; Potency, µM (titrated, usually from 46.1 µM), hits mostly cytotoxic; hit rate 3.4% among 400,000; further: nearly all actives have a fitted effect of over 60% in size
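Following 72 h at 37 degrees C with compound, KB-V1 cell viability was read by CellTiter-Glo luminescence, medium being phenol-red-free DMEM plus 10% FBS; concentration-response parameters came from normalized, curve-fitted qHTS data.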
SW480 rereplic: induces DNA re-replication in SW480 colon adenocarcinoma cells; SW480 DNA re-replication, Hoechst DNA content imaging, 48 h; Potency, µM (titrated, usually from 46.1 µM), usual class: activators; hit rate 1.8% among 340,000; further: nearly all actives have a fitted effect of over 55% in size
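Hoechst fluorescence of nuclei (405 nm excitation, 500-530 nm emission) measured by plate-scanning imager after 48 hr compound exposure at 37 C; re-replication scored as increased number of nuclei with elevated intensity.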
Of the large screens only hits and unclear results are named; the others gave an inactive call. Rows were chosen to be rich in hits. Some 6.7% of all compounds tested hit in one or more screens of this group. Unless noted, the call rests on the fitted dose curve; in most records, active means well fitted curve in the direction sought with a large enough effect; inconclusive means small, poorly fitted or top-dose-only effect, or another doubt; inactive means no such curve, though single readings can be large; an effect the other way counts as inactive or inconclusive.

CC(=O)Nc1cccc(C(=O)OCC(=O)NNC(=O)c2ccc([N+](=O)[O-])cc2)c1	none
COc1ccc(C(=O)/C=C/C(=O)N(Cc2ccccc2)C(C(=O)NC2CCCCC2)c2ccncc2)c(O)c1 (configuration not stated)	KB-V1 cytotox 0.92µM
O=C(c1cc2ccccc2o1)N1CCN(c2ccccn2)CC1	none
COc1cccc2c(=O)c3c(cnn3C)n(C)c12	MCF10A rereplic inconclusive, KB-V1 cytotox 20.6µM
CCOc1ccc(-c2cc(C(=O)NCCCn3ccnc3)c3ccccc3n2)cc1	MCF10A rereplic 0.581µM
CCOc1ccc(NC(=O)CCc2nnc3n(C)c(=O)c4sccc4n23)cc1	none (no result: MCF10A rereplic, SW480 rereplic)
CCN=C1S/C(=C/c2ccc(-c3ccc(Cl)cc3C(=O)O)o2)C(=O)N1CC	MCF10A rereplic 6.51µM, SW480 rereplic 11.6µM
COc1ccc(C(=O)NCCN2Cc3ccccc3OC(c3ccsc3)C2)c(OC)n1 (configuration not stated)	none (no result: KB-3-1 cytotox, MCF10A rereplic, KB-V1 cytotox, SW480 rereplic)
CCOc1ccc(S(=O)(=O)N2c3ccccc3CC2C)cc1 (configuration not stated)	KB-3-1 cytotox 1.16µM, MCF10A rereplic inconclusive, PINK1 expr mod inconclusive, KB-V1 cytotox 1.46µM, SW480 rereplic 1.64µM
COc1ccc(OC)c(C2=NOC(C(=O)NCc3cccs3)C2)c1 (configuration not stated)	KB-3-1 cytotox 21µM, MCF10A rereplic inconclusive, KB-V1 cytotox inconclusive, SW480 rereplic inconclusive
N=c1c(C(=O)NCc2ccc(F)cc2)cc2c(=O)n3ccccc3nc2n1Cc1cccnc1	MCF10A rereplic 5.8µM, PINK1 expr mod inconclusive, KB-V1 cytotox inconclusive, SW480 rereplic inconclusive
CC(C)[C@@H](CO)NC(=O)c1ccc2c3n(nc2c1)-c1ccccc1CO3	none
CC(C)(C)NC(=O)CN(Cc1cccs1)C(=O)CN1C(=O)C(=O)c2ccccc21	MCF10A rereplic 2.06µM, SW480 rereplic inconclusive
O=S(NCc1ccco1)C12CC3CC(CC(C3)C1)C2 (configuration not stated)	MCF10A rereplic 21µM
Nc1nonc1C(=O)NCCNS(=O)(=O)c1ccc(Br)cc1	MCF10A rereplic 18.4µM (no result: PINK1 expr mod)
O=C(CN1C(=O)CCSc2ccccc21)Nc1ccc2c(c1)OCCO2	KB-V1 cytotox 13µM
CC(=O)c1ccc(Nc2nc(C(N)Cc3ccc(C(F)(F)F)cc3)cs2)cc1 (configuration not stated)	KB-3-1 cytotox inconclusive, KB-V1 cytotox 11.6µM (no result: MCF10A rereplic, SW480 rereplic)
[O-][N+]12CCCc3cccc(c31)CCC2	none (no result: MCF10A rereplic, PINK1 expr mod, SW480 rereplic)
COc1ccccc1CN(C)CC(=O)NC(=O)NC1CCCCC1	MCF10A rereplic inconclusive, KB-V1 cytotox inconclusive
COCCNC(=O)C1CC(c2cccc([N+](=O)[O-])c2)=NO1 (configuration not stated)	SW480 rereplic inconclusive
CCOc1ccccc1C(=O)N1CCc2cc(OC)c(OC)cc2C1COc1ccc2c(C)cc(=O)oc2c1 (configuration not stated)	none (no result: MCF10A rereplic, SW480 rereplic)
CCCOc1ccc(C2C(C(=O)c3ccc(C)o3)=C(O)C(=O)N2Cc2ccco2)cc1OCC (configuration not stated)	none
Cc1c(Cl)cccc1NC(=O)NCCOCCn1c(=O)oc2ccccc21	none (no result: MCF10A rereplic, SW480 rereplic)
OC1COC(c2ccccc2)OC1C1OC(c2ccccc2)OCC1O (configuration not stated)	KB-V1 cytotox inconclusive
CCN(CC)C(c1ccc(C)cc1)c1nnnn1C1CCCCC1 (configuration not stated)	KB-3-1 cytotox inconclusive, MCF10A rereplic inconclusive, KB-V1 cytotox 13µM
COc1ccc(OCC(O)CNC2CCCC2)cc1 (configuration not stated)	none
CCN(CC)S(=O)(=O)c1cc([N+](=O)[O-])ccc1NNC(=O)Nc1ccc(Cl)c(Cl)c1	KB-3-1 cytotox 5.8µM, MCF10A rereplic inconclusive, PINK1 expr mod 14µM, KB-V1 cytotox inconclusive
CCCOc1cccc(C2C(C(=O)c3ccc(C)o3)=C(O)C(=O)N2CCN2CCOCC2)c1 (configuration not stated)	none
CC1CCCCC1NS(=O)(=O)CCNC(=O)c1ccccc1 (configuration not stated)	KB-V1 cytotox 20.6µM
CCOC(=O)c1cnc2ccc(OC)cc2c1NCCc1ccccc1	none (no result: KB-3-1 cytotox, MCF10A rereplic, KB-V1 cytotox, SW480 rereplic)
CCn1c(SCC(=O)N/N=C/C(C)=C/c2ccco2)nnc1-c1ccccc1	KB-V1 cytotox 15µM
CCOC(=O)/C(=C/c1ccc(OC(F)F)cc1)C1=Nn2c(nnc2-c2ccc(Cl)cc2)SC1	KB-3-1 cytotox inconclusive, MCF10A rereplic 3.66µM, KB-V1 cytotox inconclusive, SW480 rereplic 7.31µM
O=C(N/N=C/c1sc(=O)[nH]c1-[n+]1ccc2ccccc2c1)c1ccccc1[O-]	KB-3-1 cytotox 8.2µM, KB-V1 cytotox inconclusive
Cc1cc2nc(-c3cccc(Cl)c3)c(Cc3ccccc3)n2c(C)c1Br	none (no result: MCF10A rereplic, SW480 rereplic)
O=C(Nc1ccc(Cl)cc1)Nc1nnc(CSCc2ccc(Cl)cc2)s1	KB-3-1 cytotox inconclusive, PINK1 expr mod 11.2µM, SW480 rereplic inconclusive
CC(=O)Nc1cccc(NC(=O)CSc2ccc(-c3sc(-c4ccccc4)nc3C)nn2)c1	none (no result: MCF10A rereplic, SW480 rereplic)
CC(C)(C)c1ccc(CC(=O)N2CCC2(C)C(=O)NS(=O)(=O)c2cccc(F)c2)cc1 (configuration not stated)	none (no result: MCF10A rereplic, SW480 rereplic)
O=C(Nc1ccc(S(=O)(=O)N2CCOCC2)cc1)c1ccc([N+](=O)[O-])o1	KB-3-1 cytotox inconclusive, MCF10A rereplic inconclusive, KB-V1 cytotox inconclusive
C=CCn1c(SCC(=O)Nc2cccnc2Cl)nnc1-c1ccc(Cl)cc1	KB-V1 cytotox 5.2µM
COc1ccc(S(=O)(=O)N2CCCC2CNC(=O)C(=O)NCc2ccccc2)cc1 (configuration not stated)	KB-3-1 cytotox inconclusive, KB-V1 cytotox inconclusive
CC1CCC(Nc2nc3c(-c4cccc(C(F)(F)F)c4)nnn3c3ccccc23)CC1 (configuration not stated)	none (no result: MCF10A rereplic, SW480 rereplic)
CCNC(=O)Cn1c(-c2cccs2)cc2ccccc21	none (no result: MCF10A rereplic, SW480 rereplic)
CCc1ccc(Nc2nnc(SCC(=O)Nc3sccc3C(N)=O)s2)cc1	KB-3-1 cytotox inconclusive, MCF10A rereplic 16.4µM, KB-V1 cytotox inconclusive, SW480 rereplic inconclusive
CCOC(=O)Cc1csc(NC(=O)CSc2nnc(-n3nc(C)cc3C)c3ccccc23)n1	KB-V1 cytotox 20.6µM
Cn1cnc2c1c(=O)n(Cc1ccccc1)c(=O)n2C	none
COCCN1CCN(C(=O)c2cnn(-c3ncc4c(n3)-c3ccc(OC)cc3CC4)c2C2CC2)CC1	none (no result: KB-3-1 cytotox, MCF10A rereplic, KB-V1 cytotox, SW480 rereplic)
COc1cc(N/N=C(\C)c2ccc(N)cc2)nc(-c2ccccc2)n1	MCF10A rereplic 18.4µM
CCOC(=O)c1sc(N)c(C(=O)OC)c1C	none
O=C(Nc1ccccc1Cl)C1CCN(Cc2cnn(-c3ccccc3)c2-n2cccc2)CC1	KB-3-1 cytotox 18.4µM, MCF10A rereplic inconclusive, KB-V1 cytotox 23.1µM
CCOc1cc(C)c(Cl)cc1S(=O)(=O)n1cnc2ccccc21	none
O=C1C=C(Nc2ccccc2)c2ccccc2C1=O	KB-3-1 cytotox 5.8µM, MCF10A rereplic 5.8µM, KB-V1 cytotox inconclusive, SW480 rereplic 2.59µM
